In a collection of fitness landscapes (doi:10.1126/science.1257360):
In all, about 140,000 sequences were measured (“enrichment ratio after two sorts for PhoP signalling”: median about 0, highest 2% from about 11 on). The list comes from a sample in which the highest values are over-represented; it also holds similar and randomly drawn sequences.

B1: PhoQ; a variant is named by its letters at X, in order, P23837 (parent)
chain: MKKLLRLFFPLSLRVRFLLATAAVVLVLSLAYGMVALIGYSVSFDKTTFRLLRGESNLFYTLAKWENNKLHVELPENIDKQSPTMTLIYDENGQLLWAQRDVPWLMKMIQPDWLKSNGFHEIEADVNDTSLLLSGDHSIQQQLQEVREDDDDAEMTHSVAVNVYPATSRMPKLTIVVVDTIPVELKSSYMVWSWFIYVLSANLLLVIPLLWVAAWWSLRPIEALAKEVRELEEHNRELLNPATTRELTSLVRNLNRLLKSERERYDKYRTTLTDLTHSLKTPLXXLQXXLRSLRSEKMSVSDAEPVMLEQISRISQQIGYYLHRASMRGGTLLSRELHPVAPLLDNLTSALNKVYQRKGVNISLDISPEISFVGEQNDFVEVMGNVLDNACKYCLEFVEISARQTDEHLYIVVEDDGPGIPLSKREVIFDRGQRVDTLRPGQGVGLAVAREITEQYEGKIVAGESMLGGARMEVIFGRQHSAPKDE

Variants of: B1
Test: enrichment ratio after two sorts for PhoP signalling (ratio (wild type AVST 3.29)); higher = more functional
Details: with PhoP (E. coli)

| Variant | enrichment ratio |
| --- | --- |
| RAGW | ≤ 0.25 |
| SSNF | 1.62 |
| MSNL | ≤ 0.25 |
| MSMD | ≤ 0.25 |
| MSMI | 23.5 |
| MSML | 14.3 |
| MSMV | 12.7 |
| MSWV | 10.2 |
| MSMS | ≤ 0.25 |
| MSMG | 2.86 |
| MSLV | 14.7 |
| MSHK | ≤ 0.25 |
| MSLS | 5.72 |
| DWAP | ≤ 0.25 |
| DRKM | ≤ 0.25 |
| HNAE | ≤ 0.25 |
| LMAI | ≤ 0.25 |
| EHKQ | ≤ 0.25 |
| REPP | ≤ 0.25 |
| MSLE | 3.24 |
| MFWQ | ≤ 0.25 |
| QFWQ | ≤ 0.25 |
| QIWQ | 34.4 |
| RTWQ | ≤ 0.25 |
| QDWQ | ≤ 0.25 |

| Variant | enrichment ratio |
| --- | --- |
| WIWQ | ≤ 0.25 |
| MCWQ | ≤ 0.25 |
| TGWQ | 22.6 |
| QSWQ | 33.6 |
| KSWQ | ≤ 0.25 |
| MLWQ | ≤ 0.25 |
| MSWQ | 14.5 |
| SRES | ≤ 0.25 |
| PTVM | ≤ 0.25 |
| GKLF | ≤ 0.25 |
| IMPS | ≤ 0.25 |
| KGLY | ≤ 0.25 |
| FVII | ≤ 0.25 |
| VELP | ≤ 0.25 |
| RMVC | ≤ 0.25 |
| DREF | ≤ 0.25 |
| PGRT | ≤ 0.25 |
| MMWQ | ≤ 0.25 |
| MGGG | ≤ 0.25 |
| NVWQ | ≤ 0.25 |
| MGWQ | 24.5 |
| MIWQ | 24.2 |
| MHWQ | ≤ 0.25 |
| MRWQ | ≤ 0.25 |
| QLWQ | 11.9 |

| Variant | enrichment ratio |
| --- | --- |
| TPWQ | ≤ 0.25 |
| REHV | ≤ 0.25 |
| INFD | ≤ 0.25 |
| HGVS | ≤ 0.25 |
| ASCK | 22.8 |
| KSCK | ≤ 0.25 |
| ASIS | 7.49 |
| ASNM | 5.71 |
| ASCQ | 4.02 |
| ASCP | ≤ 0.25 |
| ASQV | 1.45 |
| ASCA | 13.5 |
| ASTW | ≤ 0.25 |
| ASCV | 18.9 |
| ASIE | 0.421 |
| ASIV | 11.4 |
| DLCQ | ≤ 0.25 |
| APTW | ≤ 0.25 |
| NWDH | ≤ 0.25 |
| QMYQ | 7.96 |
| QHMS | ≤ 0.25 |
| YTIN | ≤ 0.25 |
| ASFG | 1.66 |
| ATIN | 11.9 |
| VRTV | ≤ 0.25 |

| Variant | enrichment ratio |
| --- | --- |
| ASCG | 18.9 |
| ADIN | ≤ 0.25 |
| ASGG | 4.75 |
| AITV | 6.12 |
| ASTV | 12.1 |
| ASDV | ≤ 0.25 |
| ANTV | 16.3 |
| AHTV | ≤ 0.25 |
| HSQP | ≤ 0.25 |
| RWHM | ≤ 0.25 |
| HETV | 4.78 |
| RMYW | ≤ 0.25 |
| EHNH | ≤ 0.25 |
| VGEA | ≤ 0.25 |
| SAAE | ≤ 0.25 |
| RITI | ≤ 0.25 |
| GKRA | ≤ 0.25 |
| ASIM | 14.6 |
| TSIA | 2.99 |
| KSIN | ≤ 0.25 |
| KSIA | ≤ 0.25 |
| ASCM | 11.6 |
| ASIR | 0.563 |
| ASVN | 7.54 |
| ASNK | ≤ 0.25 |

| Variant | enrichment ratio |
| --- | --- |
| ASIA | 13.9 |
| VRCM | ≤ 0.25 |
| ASIN | 12 |
| PHTE | ≤ 0.25 |
| IMWY | ≤ 0.25 |
| TLSA | 7.98 |
| KLEH | ≤ 0.25 |
| ISEL | ≤ 0.25 |
| VMQA | ≤ 0.25 |
| GMPK | ≤ 0.25 |
| AVTV | 12.1 |
| MNTV | 12.2 |
| ASAV | 11.5 |
| AMTV | 9.95 |
| ASWV | ≤ 0.25 |
| ASTC | 5.39 |
| AWTV | ≤ 0.25 |
| ASAE | 5.56 |
| MLTV | ≤ 0.25 |
| ASRC | ≤ 0.25 |
| ASIC | 12.1 |
| TNTV | 10.2 |
| DPKY | ≤ 0.25 |
| MCMW | ≤ 0.25 |
| PTRL | ≤ 0.25 |

| Variant | enrichment ratio |
| --- | --- |
| ETSM | ≤ 0.25 |
| LHSW | ≤ 0.25 |
| ASCC | 18.2 |
| ASWN | ≤ 0.25 |
| ASIL | 19.5 |
| ASII | 12.7 |
| ASIQ | 5.62 |
| ASCS | 4.46 |
| ASFH | ≤ 0.25 |
| VRCC | ≤ 0.25 |
| ASCI | 19.9 |
| ASIT | 9.21 |
| ASWL | 5.05 |
| ASCE | 4.22 |
| DFLG | ≤ 0.25 |
| RMGP | ≤ 0.25 |
| MITD | ≤ 0.25 |
| PINH | ≤ 0.25 |
| EKTC | ≤ 0.25 |
| QEPD | ≤ 0.25 |
| ERFK | ≤ 0.25 |
| LKWG | ≤ 0.25 |
| TNVF | ≤ 0.25 |
| ASPL | 1.12 |
| ASCL | 20.8 |

| Variant | enrichment ratio |
| --- | --- |
| TARQ | ≤ 0.25 |
| HHQY | ≤ 0.25 |
| NSST | ≤ 0.25 |
| SSST | 12.7 |
| SPST | ≤ 0.25 |
| KSST | ≤ 0.25 |
| SLST | 2.81 |
| TSST | 15 |
| QMYK | ≤ 0.25 |
| QIPN | ≤ 0.25 |
| FCES | ≤ 0.25 |
| VVSR | ≤ 0.25 |
| NAWV | ≤ 0.25 |
| FSAV | 0.409 |
| KSYV | ≤ 0.25 |
| QSAE | ≤ 0.25 |
| FFWV | ≤ 0.25 |
| QAWV | 20.2 |
| QSAV | 12.1 |
| FSWV | ≤ 0.25 |
| QEYV | ≤ 0.25 |
| KAWV | ≤ 0.25 |
| QGWV | 18.5 |
| QSYV | 14.9 |
| TGVE | ≤ 0.25 |

| Variant | enrichment ratio |
| --- | --- |
| HYPL | ≤ 0.25 |
| AGIC | 3.1 |
| RPIA | ≤ 0.25 |
| TYVT | ≤ 0.25 |
| AHFF | ≤ 0.25 |
| HDNT | ≤ 0.25 |
| WSHN | ≤ 0.25 |
| PSPA | ≤ 0.25 |
| LQDQ | ≤ 0.25 |
| WDVC | ≤ 0.25 |
| DEVE | ≤ 0.25 |
| QLWV | ≤ 0.25 |
| QGMS | ≤ 0.25 |
| KSAV | ≤ 0.25 |
| QQVK | ≤ 0.25 |
| QSWV | 22.9 |
| TSAV | 16.5 |
| QPWV | ≤ 0.25 |
| QRWV | ≤ 0.25 |
| QQWV | 11.8 |
| MMAV | 5.57 |
| QGIV | ≤ 0.25 |
| QGMV | 23.6 |
